Test results reported in PubChem BioAssay (EPA / NIEHS).
“And” between values parts separate entries of the source, which are not always exact repeats. Equal entries are not always repeated. A structure can be active in one record and inactive in another. The source made the active and inactive calls. The calls were made as follows: active = hit-call score of the fitted dose curve at least 0.9, where 1 is the maximum; inactive = score below 0.9.

read-out: Macrophage colony-stimulating factor (MCSF), CSF1 (gene 1435); test: BSK_IMphg_MCSF: BioMAP Diversity Plus: IMphg Assay for Macrophage colony-stimulating factor (MCSF) Biomarker Activity (AID 2284293); details: primary human endothelial cells with macrophages
Procedure, shortened: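 Co-culture of human venular endothelial cells and macrophages, 24 hours of chemical exposure. M-CSF quantified by ELISA, with parallel SRB total-protein staining for cytotoxicity; activity fitted relative to DMSO.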

SMILES | outcome
O=C(CC(=O)C(F)(F)C(F)(F)C(F)(F)F)c1cccs1 | inactive
C=CC(=O)OCCC(F)(F)C(F)(F)C(F)(F)C(F)(F)C(F)(F)C(F)(F)C(F)(F)C(F)(F)F | inactive
O=C(O)CCC(F)(F)C(F)(F)C(F)(F)C(F)(F)C(F)(F)C(F)(F)F | inactive
O=C(O)CCC(F)(F)C(F)(F)C(F)(F)C(F)(F)C(F)(F)F | inactive
OCC(F)(F)C(F)(F)C(F)(F)C(F)(F)C(F)(F)C(F)(F)C(F)(F)C(F)(F)C(F)(F)C(F)(F)C(F)(F)F | inactive
O=P(O)(O)CCC(F)(F)C(F)(F)C(F)(F)C(F)(F)C(F)(F)C(F)(F)F | inactive
CN(CCO)S(=O)(=O)C(F)(F)C(F)(F)C(F)(F)C(F)(F)C(F)(F)C(F)(F)C(F)(F)C(F)(F)F | inactive
O=S(=O)(O)C(F)(F)C(F)(F)C(F)(F)C(F)(F)C(F)(F)C(F)(F)C(F)(F)C(F)(F)C(F)(F)C(F)(F)F | inactive
CN(Cc1cnc2nc(N)nc(N)c2n1)c1ccc(C(=O)N[C@@H](CCC(=O)O)C(=O)O)cc1 | inactive
O=P(O)(O)CCC(F)(F)C(F)(F)C(F)(F)C(F)(F)C(F)(F)C(F)(F)C(F)(F)C(F)(F)F | inactive
O=C(O)C(F)(F)OC(F)(F)C(F)(F)OC(F)(F)C(F)(F)OC(F)(F)C(F)(F)C(F)(F)C(F)(F)F | inactive

read-out: Interleukin-10 (IL10), IL10 (gene 3586); test: BSK_IMphg_IL10: BioMAP Diversity Plus: IMphg Assay for Interleukin-10 (IL10) Biomarker Activity (AID 2284294); details: primary human endothelial cells with macrophages
Procedure, shortened: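 Human venular endothelial cells cocultured with macrophages, dosed 24 h; IL-10 measured by ELISA, activity relative to DMSO. Cytotoxicity assessed in parallel cultures by sulforhodamine B total-protein staining.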

SMILES | AC50 | outcome
O=C(CC(=O)C(F)(F)C(F)(F)C(F)(F)F)c1cccs1 | 22 µM (active) and 29.2 µM (active) | 
C=CC(=O)OCCC(F)(F)C(F)(F)C(F)(F)C(F)(F)C(F)(F)C(F)(F)C(F)(F)C(F)(F)F |  | inactive
O=C(O)CCC(F)(F)C(F)(F)C(F)(F)C(F)(F)C(F)(F)C(F)(F)F | 38 µM (active) and 30 µM (active) | 
O=C(O)CCC(F)(F)C(F)(F)C(F)(F)C(F)(F)C(F)(F)F |  | inactive
OCC(F)(F)C(F)(F)C(F)(F)C(F)(F)C(F)(F)C(F)(F)C(F)(F)C(F)(F)C(F)(F)C(F)(F)C(F)(F)F | 835 nM (active) | inactive
O=P(O)(O)CCC(F)(F)C(F)(F)C(F)(F)C(F)(F)C(F)(F)C(F)(F)F |  | inactive
CN(CCO)S(=O)(=O)C(F)(F)C(F)(F)C(F)(F)C(F)(F)C(F)(F)C(F)(F)C(F)(F)C(F)(F)F |  | inactive
O=S(=O)(O)C(F)(F)C(F)(F)C(F)(F)C(F)(F)C(F)(F)C(F)(F)C(F)(F)C(F)(F)C(F)(F)C(F)(F)F | 13300 nM (active) | inactive
CN(Cc1cnc2nc(N)nc(N)c2n1)c1ccc(C(=O)N[C@@H](CCC(=O)O)C(=O)O)cc1 |  | inactive
O=P(O)(O)CCC(F)(F)C(F)(F)C(F)(F)C(F)(F)C(F)(F)C(F)(F)C(F)(F)C(F)(F)F | 39.7 µM (active) and 31.3 µM (active) | 
O=C(O)C(F)(F)OC(F)(F)C(F)(F)OC(F)(F)C(F)(F)OC(F)(F)C(F)(F)C(F)(F)C(F)(F)F | 53.4 µM (active) and 56.3 µM (active) | 
